High-throughput results (PubChem BioAssay)
NTMT1 inh: NTMT1 methyltransferase inhibition | Q9BV86 | NTMT1 MTase-Glo SAH luminescence, purified enzyme | Potency, µM (titrated, usually from 114 µM), usual class: inhibitors | 2.5% of 59,000 active; also: nearly all actives have a fitted effect of over 65% in size
Target sequence (Q9BV86 whole entry, looked up): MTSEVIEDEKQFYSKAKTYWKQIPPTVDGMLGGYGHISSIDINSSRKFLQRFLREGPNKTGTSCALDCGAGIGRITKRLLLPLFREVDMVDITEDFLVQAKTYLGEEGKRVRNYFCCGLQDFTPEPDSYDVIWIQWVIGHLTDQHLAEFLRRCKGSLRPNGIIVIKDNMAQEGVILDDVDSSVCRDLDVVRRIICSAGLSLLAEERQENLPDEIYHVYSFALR
HTT-AS act: HTT-AS promoter activation; Potency, µM (highest dose often 57.5 µM), actives largely listed as activators; 0.24% of 48,000 active; HEK293 HTT-AS promoter firefly luciferase reporter, 24 h; response scale: percent change from vehicle, -100% = no light; also: nearly all actives have a fitted effect of over 55% in size
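Luminescence was read after Dual-Glo reagent and a 10 min room-temperature incubation. Values were normalized to vehicle (0% activity) and zero RLU (-100% activity). Reporter HEK293 cells had been exposed to compounds (up to 57.5 uM final) for 24 h.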
GPR32 ag: activates human resolvin D1 receptor GPR32; AID 1346428; activation, % at 76.9 µM; CHO-K1 GPR32 beta-arrestin PathHunter luminescence, 90 min; zero percent set by DMSO-only wells; 2.5% of 48,000 active; O75388;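 active = activation of at least 60% and not above a set upper limit, about 1 call in 100 departs from these limits; inconclusive = activation of 40% to 60%, or above that upper limit; inactive = activation under 40%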
Target sequence (O75388 whole entry, looked up): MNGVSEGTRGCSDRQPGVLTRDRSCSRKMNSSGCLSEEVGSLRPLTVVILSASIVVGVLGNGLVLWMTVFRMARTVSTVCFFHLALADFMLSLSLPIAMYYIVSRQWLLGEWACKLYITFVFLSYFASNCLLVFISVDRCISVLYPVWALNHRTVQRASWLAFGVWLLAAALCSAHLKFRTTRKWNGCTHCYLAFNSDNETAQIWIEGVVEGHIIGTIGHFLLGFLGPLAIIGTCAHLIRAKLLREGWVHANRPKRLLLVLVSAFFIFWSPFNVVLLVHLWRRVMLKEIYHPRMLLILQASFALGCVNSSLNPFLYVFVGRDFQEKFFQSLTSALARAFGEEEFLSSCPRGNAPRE
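Step 1: seed CHO-K1 GPR32 beta-arrestin cells, 2,500/well, overnight at 37 °C. Step 2: add compounds, 90 min at 37 °C. Step 3: detection reagent, 1 h ambient, then luminescence.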
HTT promoter inh: inhibits huntingtin promoter activity. Potency, µM (top dose mostly 57.5 µM), hits mostly inhibitors. AID 1508623. 0.93% of 48,000 active. HEK293 HTT promoter firefly luciferase reporter, 24 h; also: nearly all actives have a fitted effect of over 50% in size
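Firefly luciferase signal from promoter-reporter HEK293 cells was scaled between vehicle (0%) and zero RLU (-100%). Compounds were tested at final concentrations of up to 57.5 uM over 24 h at 37 degrees C. PTC124 at 50 uM final served as control inhibitor.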
OvCa metastasis: ovarian cancer metastasis inhibition, 3D TME model. SKOV3ip1-GFP adhesion/invasion on 3D omental model, fluorescence. Potency, µM (series often up to 45.8 µM), hits mostly inhibitors. 0.1% of 46,000 active; also: nearly all actives have a fitted effect of over 65% in size
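Primary human omental fibroblast/mesothelial 3D culture pre-formed 48 h. SKOV3ip1-GFP cells added with compounds (0.36-46 umol/L), incubated 2 h RT/16 h 37 C, fixed; GFP cells quantified at 488/509 nm.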
A number is an active result; – = inactive; ? = inconclusive; · = no result shown; ! = not confirmed by another sample. Most compounds without a hit are left out; they make up all but 4.5% or so of the library. Unless noted, calls follow the shape of the dose curve; as a rule, active = well fitted curve in the direction sought with a large enough effect; inconclusive = small, poorly fitted or top-dose-only effect, or another doubt; inactive = no such curve, though single readings can be large; an effect the other way counts as inactive or inconclusive.

SMILES	NTMT1 inh	HTT-AS act	GPR32 ag	HTT promoter inh	OvCa metastasis
COc1ccc(N2CCN(C(=O)Nc3ccc(Cl)cc3)CC2)cc1	–	–	–	?	?
Cc1ccc2c(CNCCc3ccc(Cl)cc3)c(C(=O)O)n(Cc3ccc(F)cc3)c2c1	–	–	–	?	–
O=c1c2oc3ccccc3c2n(Cc2ccccc2)c(=O)n1Cc1ccco1	89.1µM	–	–	–	–
Cc1cc(=O)n(CC(=O)N2CCN(c3ccc(F)cc3)CC2)c2c1c(C)nn2C	–	–	71	?	–
Cc1c2cnn(CC(=O)N3CCCCC3)c(=O)c2c(C)n1Cc1ccc(F)cc1	–	–	–	–	–
CC(NC(=O)c1ccc(Cn2c(=O)c3cccn3c3cccnc32)cc1)c1ccccc1 (stereo not given)	?	–	–	–	–
Cc1ccc(NC(=O)NCc2cccn2Cc2ccccc2)cc1F	–	–	–	–	–
Cc1ccc(NC(=O)Cn2nnc(C(=O)NCCc3ccccc3)c2N)cc1C	–	–	–	–	–
COc1ccc2c(CNCc3ccc(C)o3)c(C(=O)O)n(Cc3ccccc3C)c2c1	?	–	–	–	–
Cc1ccc2nc(NS(=O)(=O)c3ccc(Cl)cc3)c(Nc3ccc(C(=O)O)cc3)nc2c1	–	–	83.2	–	–
CCc1ccc(CNC(=O)C2CCCN(c3nn4cc(-c5ccc(F)cc5)nc4s3)C2)cc1 (stereo not given)	–	–	–	3.98µM	–
CCCCNc1ncc2c(-c3ccc(S(=O)(=O)N4CCOCC4)cc3)nn(C3CCC(O)CC3)c2n1 (stereo not given)	–	·	·	·	·
COc1cccc(CNC(=O)c2cc3ccc4cccnc4c3[nH]2)c1	–	–	–	–	–
Cc1ccc(C2CC(=O)Nc3cc4c(cc32)OCCO4)cc1Br (stereo not given)	–	–	–	25µM	–
COc1cccc(Cn2cnc3c2c(=O)n(C)c(=O)n3C)c1	–	–	–	14µM	–
Nc1ncnc2c1ncn2[C@@H]1O[C@H](CO)[C@@H](O)[C@H]1O	50µM!	–	–	–	·
Cc1ccc(CNCc2cccn2-c2nnc(N3CCCC3)s2)cc1	–	–	–	–	–
Nc1ncnc2c1c(-c1cccc(OCc3ccccc3)c1)cn2C1CC(CN2CCCC2)C1 (stereo not given)	12.6µM	–	·	–	–
CCOC(=O)c1[nH]c(C)c(C(=O)NCc2ccc(F)cc2)c1C	–	–	–	–	–
COc1ccc(NC(=O)c2nnn(CC(=O)Nc3ccc(C)c(C)c3)c2N)cc1OC	–	–	91	?	–
COc1ccc2cc3cc(C(=O)Nc4ccccc4C)oc3nc2c1	–	–	98	–	–
COc1cccc(-c2nc(SC(C(C)=O)C(=O)N(C)C)c3c(=O)n(C)c(=O)n(C)c3n2)c1 (stereo not given)	–	–	–	–	–
O=C(Cn1c(=O)c2cccn2c2ccccc21)NCc1ccccc1F	–	–	–	–	–
Cc1ccc(CNS(=O)(=O)c2ccc3c(c2)CCN3S(C)(=O)=O)cc1	50µM	–	–	–	–
CC1CCC/C=C/C(=O)c2c(O)cc(O)cc2CC(=O)O1 (stereo not given)	–	·	·	·	·
SMILES	NTMT1 inh	HTT-AS act	GPR32 ag	HTT promoter inh	OvCa metastasis
CC(C)c1ccc(C2CC(=O)Nc3cc4c(cc32)OCCO4)cc1 (stereo not given)	–	–	–	?	–
CCOc1ccccc1NC(=O)Cn1ccn(Cc2ccc(C)cc2)c(=O)c1=O	89.1µM	–	–	–	–
CC1CCN(c2nc3ccc(C(=O)NCc4ccccc4)cc3s2)CC1	–	–	–	0.112µM	–
CCN(CC)CCNC(=O)COc1ccc(Cl)cc1	–	–	–	–	·
O=C(Nc1ccccc1)N1CCN(Cc2ccc3ccccc3n2)CC1	–	·	·	·	·
O=C(O)c1ccccc1S	–	–	–	–	·
O=C(NCCc1csc2nc(-c3cccc(F)c3)nn12)c1ccc(Br)o1	–	–	97.1	–	–
Cc1ccc(CNS(=O)(=O)c2ccc3[nH]c4c(c3c2)CCCCC4)cc1	–	–	?	?	–
CC1=C(CO)C(=O)O[C@@H]([C@@H](C)[C@H]2CC[C@H]3[C@@H]4C[C@H]5O[C@]56[C@@H](O)C=CC(=O)[C@]6(C)[C@@H]4CC[C@]23C)C1	–	–	·	?	4.7µM
CCCCNC(=O)Nc1ccc2c(c1)N(C)C(=O)c1ccccc1S2	89µM	–	–	?	–
Cc1ccc(C(=O)c2sc(Nc3ccc(F)cc3)c(C#N)c2N)cc1	–	–	86	–	–
COc1cc(NC(=O)CNS(=O)(=O)c2cccs2)cc(OC)c1OC	–	–	–	–	–
CCn1c(SCC(=O)Nc2cc(C)ccc2F)nnc1-c1ccccc1O	–	–	82.1	–	–
Cc1ccccc1C(=O)NCC(c1cccnc1)N1CCc2ccccc21 (stereo not given)	–	–	–	–	–
CCCn1c(=N)c(C(=O)NCc2ccco2)cc2c(=O)n3cc(C)ccc3nc21	–	–	–	–	–
Cc1ccc(S(=O)(=O)c2nnn3c2nc(NCc2ccc(F)cc2)c2sccc23)cc1	89µM	–	–	–	–
COc1cccc(NCc2cccn2-c2nnc(N3CCC(C)CC3)s2)c1	–	–	–	10µM	–
CC(C)CC(=O)OCc1cc(=O)n2nc(C3CCCCC3)sc2n1	–	–	71	–	–
CCc1c(C)sc2c1CCN(Cc1cccc(OC)c1)C2c1ccccc1 (stereo not given)	–	–	61	?	–
O=C(NCCc1ccccc1)c1ccc(Cn2c(SCc3ccccc3F)nc3cccnc32)cc1	89µM	–	–	?	–
CCOc1ccc(C(=O)c2oc3ccccc3c2NC(=O)Cc2coc3cc(C)cc(C)c23)cc1	–	–	–	–	–
CCCN1C(=O)C(O)(CC(=O)c2ccc(C(C)C)cc2)c2ccccc21 (stereo not given)	–	–	–	?	–
COc1ccc(C(=O)c2sc3nc(-c4ccc(F)cc4)ccc3c2N)cc1	–	–	97.7	–	–
CCc1c(C)sc2c1CCN(Cc1ccccc1F)C2c1ccccc1 (stereo not given)	?	–	–	?	–
Cc1cc(C)cc(OCCSc2nc(-c3ccc(C(C)(C)C)cc3)nc3cc(=O)[nH]n23)c1	·	·	–	·	?
O=C(Cc1ccc(Cl)c(Cl)c1)Nc1ccc([S+](=O)([O-])Nc2nnc(-c3ccccn3)s2)cc1	79µM	·	·	·	·
Cc1nnc(NC(=O)CSc2nccn2-c2ccc(Cl)cc2)s1	–	–	–	?	–
CCN(CC)c1ccc(NC(=O)Cn2ncc3c(C)n(Cc4ccccc4F)c(C)c3c2=O)c(C)c1	?	–	–	–	–
COC(=O)C1CCN(C(c2ccccc2Cl)c2sc3nc(-c4ccco4)nn3c2O)CC1 (stereo not given)	–	–	–	–	–
Cc1ccc(CNC(=O)c2sc3nc(-c4ccc(F)cc4)ccc3c2N)cc1	–	–	95.6	–	–
